# In publication PMC8222333, “AsCas12a ultra nuclease facilitates the rapid generation of therapeutic cell medicines”:
# B1: TTTT (dsDNA)
# DNA 1: GCTATCTAGTGCTCAGTACGCACTGTTTTAGGAAACTTCTGGCAGGACCAGGTCATGAGATCGGAAGAGCACACGTCTGAACTCCAGTCA
# DNA 2: TGACTGGAGTTCAGACGTGTGCTCTTCCGATCTCATGACCTGGTCCTGCCAGAAGTTTCCTAAAACAGTGCGTACTGAGCACTAGATAGC
# RNA: AAUUUCUACUCUUGUAGAUAGGAAACUUCUGGCAGGACC
# B2: AATC (dsDNA)
# DNA 1: GCTATCTAGTGCTCAGTACGCACTGAATCAGGAAACTTCTGGCAGGACCAGGTCATGAGATCGGAAGAGCACACGTCTGAACTCCAGTCA
# DNA 2: TGACTGGAGTTCAGACGTGTGCTCTTCCGATCTCATGACCTGGTCCTGCCAGAAGTTTCCTGATTCAGTGCGTACTGAGCACTAGATAGC
# RNA: AAUUUCUACUCUUGUAGAUAGGAAACUUCUGGCAGGACC
# B3: ATTT (dsDNA)
# DNA 1: GCTATCTAGTGCTCAGTACGCACTGATTTAGGAAACTTCTGGCAGGACCAGGTCATGAGATCGGAAGAGCACACGTCTGAACTCCAGTCA
# DNA 2: TGACTGGAGTTCAGACGTGTGCTCTTCCGATCTCATGACCTGGTCCTGCCAGAAGTTTCCTAAATCAGTGCGTACTGAGCACTAGATAGC
# RNA: AAUUUCUACUCUUGUAGAUAGGAAACUUCUGGCAGGACC
# B4: ACTG (dsDNA)
# DNA 1: GCTATCTAGTGCTCAGTACGCACTGACTGAGGAAACTTCTGGCAGGACCAGGTCATGAGATCGGAAGAGCACACGTCTGAACTCCAGTCA
# DNA 2: TGACTGGAGTTCAGACGTGTGCTCTTCCGATCTCATGACCTGGTCCTGCCAGAAGTTTCCTCAGTCAGTGCGTACTGAGCACTAGATAGC
# RNA: AAUUUCUACUCUUGUAGAUAGGAAACUUCUGGCAGGACC
# B5: ACTA (dsDNA)
# DNA 1: GCTATCTAGTGCTCAGTACGCACTGACTAAGGAAACTTCTGGCAGGACCAGGTCATGAGATCGGAAGAGCACACGTCTGAACTCCAGTCA
# DNA 2: TGACTGGAGTTCAGACGTGTGCTCTTCCGATCTCATGACCTGGTCCTGCCAGAAGTTTCCTTAGTCAGTGCGTACTGAGCACTAGATAGC
# RNA: AAUUUCUACUCUUGUAGAUAGGAAACUUCUGGCAGGACC
# B6: ACTT (dsDNA)
# DNA 1: GCTATCTAGTGCTCAGTACGCACTGACTTAGGAAACTTCTGGCAGGACCAGGTCATGAGATCGGAAGAGCACACGTCTGAACTCCAGTCA
# DNA 2: TGACTGGAGTTCAGACGTGTGCTCTTCCGATCTCATGACCTGGTCCTGCCAGAAGTTTCCTAAGTCAGTGCGTACTGAGCACTAGATAGC
# RNA: AAUUUCUACUCUUGUAGAUAGGAAACUUCUGGCAGGACC
# B7: ATTC (dsDNA)
# DNA 1: GCTATCTAGTGCTCAGTACGCACTGATTCAGGAAACTTCTGGCAGGACCAGGTCATGAGATCGGAAGAGCACACGTCTGAACTCCAGTCA
# DNA 2: TGACTGGAGTTCAGACGTGTGCTCTTCCGATCTCATGACCTGGTCCTGCCAGAAGTTTCCTGAATCAGTGCGTACTGAGCACTAGATAGC
# RNA: AAUUUCUACUCUUGUAGAUAGGAAACUUCUGGCAGGACC
# B8: AGGA (dsDNA)
# DNA 1: GCTATCTAGTGCTCAGTACGCACTGAGGAAGGAAACTTCTGGCAGGACCAGGTCATGAGATCGGAAGAGCACACGTCTGAACTCCAGTCA
# DNA 2: TGACTGGAGTTCAGACGTGTGCTCTTCCGATCTCATGACCTGGTCCTGCCAGAAGTTTCCTTCCTCAGTGCGTACTGAGCACTAGATAGC
# RNA: AAUUUCUACUCUUGUAGAUAGGAAACUUCUGGCAGGACC
# B9: AGAA (dsDNA)
# DNA 1: GCTATCTAGTGCTCAGTACGCACTGAGAAAGGAAACTTCTGGCAGGACCAGGTCATGAGATCGGAAGAGCACACGTCTGAACTCCAGTCA
# DNA 2: TGACTGGAGTTCAGACGTGTGCTCTTCCGATCTCATGACCTGGTCCTGCCAGAAGTTTCCTTTCTCAGTGCGTACTGAGCACTAGATAGC
# RNA: AAUUUCUACUCUUGUAGAUAGGAAACUUCUGGCAGGACC
# B10: ATTG (dsDNA)
# DNA 1: GCTATCTAGTGCTCAGTACGCACTGATTGAGGAAACTTCTGGCAGGACCAGGTCATGAGATCGGAAGAGCACACGTCTGAACTCCAGTCA
# DNA 2: TGACTGGAGTTCAGACGTGTGCTCTTCCGATCTCATGACCTGGTCCTGCCAGAAGTTTCCTCAATCAGTGCGTACTGAGCACTAGATAGC
# RNA: AAUUUCUACUCUUGUAGAUAGGAAACUUCUGGCAGGACC
# B11: ATTA (dsDNA)
# DNA 1: GCTATCTAGTGCTCAGTACGCACTGATTAAGGAAACTTCTGGCAGGACCAGGTCATGAGATCGGAAGAGCACACGTCTGAACTCCAGTCA
# DNA 2: TGACTGGAGTTCAGACGTGTGCTCTTCCGATCTCATGACCTGGTCCTGCCAGAAGTTTCCTTAATCAGTGCGTACTGAGCACTAGATAGC
# RNA: AAUUUCUACUCUUGUAGAUAGGAAACUUCUGGCAGGACC
# B12: AATA (dsDNA)
# DNA 1: GCTATCTAGTGCTCAGTACGCACTGAATAAGGAAACTTCTGGCAGGACCAGGTCATGAGATCGGAAGAGCACACGTCTGAACTCCAGTCA
# DNA 2: TGACTGGAGTTCAGACGTGTGCTCTTCCGATCTCATGACCTGGTCCTGCCAGAAGTTTCCTTATTCAGTGCGTACTGAGCACTAGATAGC
# RNA: AAUUUCUACUCUUGUAGAUAGGAAACUUCUGGCAGGACC
# B13: ACTC (dsDNA)
# DNA 1: GCTATCTAGTGCTCAGTACGCACTGACTCAGGAAACTTCTGGCAGGACCAGGTCATGAGATCGGAAGAGCACACGTCTGAACTCCAGTCA
# DNA 2: TGACTGGAGTTCAGACGTGTGCTCTTCCGATCTCATGACCTGGTCCTGCCAGAAGTTTCCTGAGTCAGTGCGTACTGAGCACTAGATAGC
# RNA: AAUUUCUACUCUUGUAGAUAGGAAACUUCUGGCAGGACC
# B14: AATT (dsDNA)
# DNA 1: GCTATCTAGTGCTCAGTACGCACTGAATTAGGAAACTTCTGGCAGGACCAGGTCATGAGATCGGAAGAGCACACGTCTGAACTCCAGTCA
# DNA 2: TGACTGGAGTTCAGACGTGTGCTCTTCCGATCTCATGACCTGGTCCTGCCAGAAGTTTCCTAATTCAGTGCGTACTGAGCACTAGATAGC
# RNA: AAUUUCUACUCUUGUAGAUAGGAAACUUCUGGCAGGACC
# Target: dAsCas12a WT (Acidaminococcus sp., UniProt U2UMQ6 1-1307, D908A;E993A;D1235A)
# Experiment: Spec-seq (native PAGE EMSA with sequencing of bound and unbound); 25 mM Tris-HCl pH 7.4, 150 mM KCl, 5 mM MgCl2, 10% glycerol, 1 mM DTT, 40 ng/uL salmon sperm DNA; 400 nM Cas12a, 480 nM crRNA, 50 nM library, 37 C 1 h; native P; high values mean tight binding
# Conditions: not given
row,Binder,binding signal [lnKA]
1,B1,-5.51
2,B3,-8.27
3,B7,-6.67
4,B10,-7.65
5,B11,-6.74

# Target: dAsCas12a Ultra (Acidaminococcus sp., UniProt U2UMQ6 1-1307, M537R;F870L;D908A;E993A;D1235A)
# Experiment: Spec-seq (native PAGE EMSA with sequencing of bound and unbound); 25 mM Tris-HCl pH 7.4, 150 mM KCl, 5 mM MgCl2, 10% glycerol, 1 mM DTT, 40 ng/uL salmon sperm DNA; 400 nM Cas12a, 480 nM crRNA, 50 nM library, 37 C 1 h; native PAGE at room temperature; high values mean tight binding
# Conditions: protein: recombinant
row,Binder,binding signal [lnKA]
1,B1,-3.17
2,B2,-8.65
3,B3,-7.31
4,B4,-7.71
5,B5,-7.24
6,B6,-8.57
7,B7,-4.57
8,B8,-8.33
9,B9,-8.87
10,B10,-5.43
11,B11,-4.56
12,B12,-8.32
13,B13,-6.74
14,B14,-8.59

# Target: dAsCas12a E174R (Acidaminococcus sp., UniProt U2UMQ6 1-1307, E174R;D908A;E993A;D1235A)
# Experiment: as above
# Conditions: protein: recombinant
row,Binder,binding signal [lnKA]
1,B1,-2.29
2,B2,-8.08
3,B3,-6.8
4,B4,-7.65
5,B5,-5.96
6,B6,-8.23
7,B7,-3.93
8,B9,-8.92
9,B10,-4.83
10,B11,-2.6
11,B12,-7.04
12,B13,-6.65
13,B14,-8.34

# Target: dAsCas12a S542R (Acidaminococcus sp., UniProt U2UMQ6 1-1307, S542R;D908A;E993A;D1235A)
# Experiment: as above
# Conditions: protein: recombinant
row,Binder,binding signal [lnKA]
1,B1,-2.76
2,B2,-8.19
3,B3,-7.13
4,B4,-7.86
5,B5,-7.5
6,B6,-7.91
7,B7,-4.41
8,B8,-8.24
9,B9,-8.59
10,B10,-4.9
11,B11,-4.16
12,B12,-8.13
13,B13,-7.33
14,B14,-8.01

# Target: dAsCas12a K548R (Acidaminococcus sp., UniProt U2UMQ6 1-1307, K548R;D908A;E993A;D1235A)
# Experiment: as above
# Conditions: protein: recombinant
row,Binder,binding signal [lnKA]
1,B1,-4.73
2,B2,-8.64
3,B3,-8.23
4,B7,-5.19
5,B10,-6.23
6,B11,-5.45

# Target: d-enCas12a (Acidaminococcus sp., UniProt U2UMQ6 1-1307, E174R;S542R;K548R;D908A;E993A;D1235A)
# Experiment: as above
# Conditions: protein: recombinant
row,Binder,binding signal [lnKA]
1,B1,-0.44
2,B2,-2.56
3,B3,-2.42
4,B4,-5.67
5,B5,-5.02
6,B6,-5.7
7,B7,-0.519
8,B8,-5.52
9,B9,-5.61
10,B10,-1.2
11,B11,-0.456
12,B12,-2.24
13,B13,-4.8
14,B14,-5.1

# Target: d-enCas12a-Ultra (Acidaminococcus sp., UniProt U2UMQ6 1-1307, E174R;S542R;K548R;M537R;F870L;D908A;E993A;D1235A)
# Experiment: as above
# Conditions: protein: recombinant
row,Binder,binding signal [lnKA]
1,B1,-0.171
2,B2,-0.883
3,B3,-0.548
4,B4,-2.87
5,B5,-1.82
6,B6,-3.19
7,B7,-0.186
8,B8,-3.42
9,B9,-3.36
10,B10,-0.339
11,B11,-0.172
12,B12,-0.762
13,B13,-1.58
14,B14,-2.64
